# Measurements reported in paper PMC12670160, “A drug-repurposing screen of FDA- and EMA-approved drugs identifies two NF-κB inhibitors active against eumycetoma” (Journal of Antimicrobial Chemotherapy, 2025).
# Counter-ions that a name gives are not always drawn. Like-named read-outs stand apart in the source and are kept apart here. The campaign covered roughly 5,300 compounds. About 130 (2.5%) showed an effect of 50% or more. Only a selection was taken, and strong results are over-represented in it overall.
# Test system: M. mycetomatis strain mm55
# Conditions: primary screen, metabolic activity vs growth control, 96 h, 2 µM, inhibitor
# [1] = Madurella mycetomatis metabolic activity at 2µM (%)
SMILES,% viability [%],% viability [1] [%]
"C[C@H]1OC(O)[C@H](O)[C@H](O)[C@H]1O (some centres unmarked) [ONC0004779, l rhamnose monohydrate]",103.9,–
"CCS(=O)(=O)N1CCC[C@@H]2CN3CCc4cc(OC)ccc4[C@@H]3C[C@@H]21 [ONC0002617, rs79948]",85.43,–
"CN1CCN2c3c(cccc31)[C@@H]1CN(CCCC(=O)c3ccc(F)cc3)CC[C@@H]12 [ONC0001244, lumateperone tosylate]",56.09,–
"COc1cc2c(Nc3ccc(Br)cc3F)ncnc2cc1OCC1CCN(C)CC1 [ONC0004515, vandetanib zd6474]",76.73,–
"CCCCN1[C@@H]2CC[C@H]1C[C@@H](OC(c1ccc(F)cc1)c1ccc(F)cc1)C2 [ONC0003046, jhw007]",64.39,–
"COc1ccc2[nH]c(C(=O)c3ccccc3)cc2c1 [ONC0001898, d64131]",78.99,–
"Cc1ncc(C[n+]2csc(CCO[P@](=O)(O)OP(=O)(O)O)c2C)c(N)n1 [ONC0002796, thiamine pyrophosphate chloride]",94.34,–
"CSc1ccc([C@H]2CN3CCC[C@H]3c3ccccc32)cc1 [ONC0000925, mcn5652]",74.54,–
"N=C(N)c1ccc(OCCCCCOc2ccc(C(=N)N)cc2)cc1 [ONC0003359, pentamidine isethionate]",71.33,–
"COc1ccc(-c2cnc3c(-c4cccc5ncccc45)cnn3c2)cc1 [ONC0002277, chr6494]",–,84.04
"CC(C(=O)O)c1ccc2c(c1)Cc1ccccc1-2 (centres unmarked) [ONC0003773, cicloprofen]",135.8,–
"Cc1cccc(Oc2nc3c(C)cccn3c(=O)c2/C=C(\C#N)c2nc3ccccc3s2)c1 [ONC0001281, ccg63802]",68.65,–
"O=C1c2ccccc2-n2c1nc1ccccc1c2=O [ONC0003517, tryptanthrin]",43.27,–
"CC(C)N[C@H]1CCn2c(=O)[nH]c3cccc(c32)[C@@H]1O [ONC0003872, zilpaterol]",87.84,–
"C=C[C@H]1C[N@@]2CC[C@H]1C[C@@H]2[C@@H](O)c1ccnc2ccc(OC)cc12 [ONC0003347, quinidine gluconate]",101.1,–
"C=C(Nc1ccc(OCC)cc1)Nc1ccc(OCC)cc1 [ONC0005342, phenacaine]",118.6,–
"CCCCCCCC/C=C/C(=O)O [ONC0003676, trans2undecenoic acid]",70.7,–
"CNC(=O)c1ccc2cc([C@]3(O)CCn4cncc43)ccc2c1 [ONC0004670, tak700 orteronel]",115.9,–
"CC(C)(C)c1cc(C=C(C#N)C#N)cc(Br)c1O [ONC0004740, ag1024]",105.8,–
"C[C@H](Nc1ncnc2[nH]cnc12)c1cc2cccc(Cl)c2c(=O)n1-c1ccccc1 [ONC0004561, duvelisib ipi145 ink1197]",69.33,–
"C[S+]([O-])c1ccc(-c2nc(-c3ccncc3)c(-c3ccc(F)cc3)[nH]2)cc1 (centres unmarked) [ONC0000881, sb203580]",87.12,–

SMILES,% viability [%],% viability [1] [%]
"COc1ccccc1OCC(O)CNC(C)C (stereo not drawn) [ONC0003655, moprolol]",69.09,–
"Cc1c[nH]c(-c2cnc(NCCNc3ccc(C#N)cn3)nc2-c2ccc(Cl)cc2Cl)n1 [ONC0004531, chir99021 ct99021 hcl]",57.04,–
"C=C[C@@]1(C)CC(=O)[C@]2(O)[C@@]3(C)[C@@H](O)CCC(C)(C)[C@@H]3[C@H](OC(=O)CCN(C)C)[C@H](OC(C)=O)[C@@]2(C)O1 [ONC0002915, colforsindaproate]",95.97,–
"CC(=O)O[C@@H]1CC[C@@]2(C)C(CC[C@]3(C)C2C(=O)C=C2[C@@H]4[C@@H](C)[C@H](C)CC[C@]4(C)CC[C@]23C)[C@@]1(C)C(=O)O (some centres unmarked) [ONC0003387, acetyl11ketobetaboswellicacid]",70.79,–
"CN1c2c(nc(N)[nH]c2=O)NC[C@@H]1CNc1ccc(C(=O)N[C@@H](CCC(=O)O)C(=O)O)cc1 [ONC0002220, levomefolate calcium]",182.5,–
"C[C@H]1c2cccc(O)c2C(=O)C2C(=O)[C@]3(O)C(=O)C(C(N)=O)C(=O)[C@@H](N(C)C)[C@@H]3[C@@H](O)[C@@H]21 (stereo partly drawn) [ONC0000682, doxycycline hydrochloride]",94.49,–
"C=CC(=O)N1CCCC(n2c(=O)n(-c3ccc(Oc4ccccc4)cc3)c3c(N)ncnc32)C1 (stereo not drawn) [ONC0004392, ono4059]",98.71,–
"Cc1sc(C)c2c1CCC=C2c1cnc[nH]1 [ONC0000248, tcg1000]",71.17,–
"N=C(N)c1cc2ccc(OC(=O)c3cccs3)cc2s1 [ONC0004238, bcx 1470 methanesulfonate]",62.8,–
"O=C(CNC(=O)c1cccc(C(F)(F)F)c1)N[C@@H]1CCN(Cc2ccc(Cl)cc2)C1 [ONC0002608, teijincompound1]",76.98,–
"CC(C)(C)NC(=O)N[C@H](C(=O)N1C[C@H]2[C@@H]([C@H]1C(=O)NC(CC1CCC1)C(=O)C(N)=O)C2(C)C)C(C)(C)C (stereo partly drawn) [ONC0001071, boceprevir]",43.8,–
"CC1=NN(c2ccc(C)c(C)c2)C(=O)/C1=N/Nc1cccc(-c2cccc(C(=O)O)c2)c1O [ONC0004936, eltrombopag olamine]",85.22,–
"O=C(O)CN(CCN(CC(=O)O)CC(=O)O)CCN(CC(=O)O)CC(=O)O [ONC0005602, pentetic acid]",–,107.7
"CC(=O)Nc1c(I)c(C(=O)O)c(I)c(N(C)C(C)=O)c1I [ONC0002767, metrizoic acid]",98.58,–
"CCN(CCCOc1ccc2c(Nc3cc(CC(=O)Nc4cccc(F)c4)n[nH]3)ncnc2c1)CCOP(=O)(O)O [ONC0002222, azd1152]",73.5,–
"CC(C)(O)c1ccn2c(-c3ccc(F)c(-c4ccc(F)cc4C#N)c3)cnc2c1F [ONC0001920, tp003]",78.09,–
"CNC[C@H](O)c1cccc(O)c1 [ONC0000459, lphenylephrine hydrochloride]",72.58,–
"CCOC(=O)Nc1cc2c(c(N)n1)NC(c1ccccc1)=C(C)N2 [ONC0002128, mivobulin]",3.846,–
"COc1cc(O)c2c(c1)C(=O)c1cc(C)cc(O)c1C2=O [ONC0004501, rheochrysidin physcione]",41.39,–
Clc1ccc(C(Cn2ccnc2)OCc2ccsc2Cl)c(Cl)c1 (stereo not drawn) [Tioconazole],3.335,–
"C=CCOC(Cn1ccnc1)c1ccc(Cl)cc1Cl (stereo not drawn) [ONC0005416, enilconazole sulfate]",2.508,–

SMILES,% viability [%],% viability [1] [%]
"COC1/C=C/OC2(C)Oc3c(C)c(O)c4c(O)c(c(/C=N/N=C/N5CCCCC5)c(O)c4c3C2=O)NC(=O)/C(C)=C\C=C\C(C)C(O)C(C)C(O)C(C)C(OC(C)=O)C1C (stereo not drawn) [ONC0003798, fce22250]",33.52,–
"Cc1oc(=O)oc1COC(=O)C1=C([C@H]2CCCO2)S[C@@H]2[C@@H]([C@@H](C)O)C(=O)N12 [ONC0001072, faropenem daloxate]",41.67,–
"CO[C@H]1C[C@H](O[C@H]2CC[C@@]3(C)[C@H](CC[C@@H]4[C@@H]3CC[C@]3(C)[C@@H](C5=CC(=O)OC5)[C@@H](OC(C)=O)C[C@]43O)C2)O[C@@H](C)[C@@H]1O [ONC0000896, oleandrin]",70.17,–
"COC(=O)[C@H](CCCNC(=N)N)NS(=O)(=O)c1ccc(C)cc1 [ONC0004976, tame]",63.05,–
"CC1(C)OC2(C)C(O)CC1CC2O (centres unmarked) [ONC0003817, epomediol]",42.26,–
"c1ccc2c(Cc3c[nH]c4ccccc34)c[nH]c2c1 [ONC0003447, diindolylmethane]",68.22,–
"CC1=CC(=O)NS(=O)(=O)O1 [ONC0005569, acesulfame potassium]",46,–
"C[C@H](N)[C@H](O)c1cccc(O)c1 [ONC0003110, metaraminol bitartrate]",76.38,–
"CC1(C)[C@@H]2C[C@@H](O)[C@@](C)(O)[C@H]1C2 [ONC0002949, 266trimethylbicyclo311heptane23diol]",64.26,–
"Oc1cc2c(cc1O)C(Cc1cccc3ccccc13)NCC2 (centres unmarked) [ONC0001928, ys49]",88.3,–
"Cc1ccc(Cl)c(OCC(O)CNC(C)C)c1 (stereo not drawn) [ONC0003711, 12chloro5methylphenoxy3isopropylamino2propanol]",103,–
C/C(=N\NC(=S)N1CCC1)c1ccccn1 [nsc319726],6.057,–
"N#Cc1ccc(Cn2cncc2CN2CCN(c3cccc(Cl)c3)C(=O)C2)cc1 [ONC0000972, l778123 hydrochloride]",78.78,–
"Cc1cc(NC(=O)C2C(=O)c3ccccc3S(=O)(=O)N2C)no1 (centres unmarked) [ONC0002885, isoxicam]",123.7,–
"C/C(=C\c1csc(C)n1)[C@H]1C[C@@H]2O[C@]2(C)CCC[C@H](C)[C@H](O)[C@@H](C)C(=O)C(C)(C)[C@H](O)CC(=O)O1 [ONC0004615, patupilone epo906 epothilone b]",75.3,–
"O=C1c2c(O)cccc2[C@H]([C@@H]2O[C@H](CO)[C@@H](O)[C@H](O)[C@H]2O)c2cc(CO)cc(O)c21 [ONC0002367, aloin]",94.66,–
"O=C(Nc1c[nH]nc1-c1nc2cc(CN3CCOCC3)ccc2[nH]1)NC1CC1 [ONC0004692, at9283]",87.23,–
C[C@@H](c1ncncc1F)[C@](O)(Cn1cncn1)c1ccc(F)cc1F [Voriconazole],2.12,–
"CC(=O)NC1=NN(C(C)=O)C(C)(c2ccccc2)S1 (centres unmarked) [ONC0002658, k858]",49.67,–
"C/C=C(\C)C(=O)O[C@H]1[C@H](OC(C)=O)[C@@]2(CO)C(CC1(C)C)C1=CCC3[C@@]4(C)CCC(O[C@@H]5O[C@H](C(=O)O)[C@@H](O[C@@H]6O[C@H](CO)[C@@H](O)[C@H](O)[C@H]6O)[C@H](O)[C@H]5O[C@@H]5O[C@H](CO)[C@@H](O)[C@H](O)[C@H]5O)[C@](C)(CO)C4CC[C@@]3(C)[C@]1(C)C[C@H]2O (some centres unmarked) [ONC0002310, escin]",67.54,–
